The list is not random: actives were taken first. Their share in the collection is about 3.3%.
LmPK inh – LmPK (Leishmania mexicana) enzyme inhibition | Q27686 | purified LmPK, Kinase-Glo ATP luminescence, 1 h | Potency, µM (top dose mostly 57.5 µM), hits mostly inhibitors | 0.37% of 290,000 active
Target sequence (Q27686 whole entry, looked up): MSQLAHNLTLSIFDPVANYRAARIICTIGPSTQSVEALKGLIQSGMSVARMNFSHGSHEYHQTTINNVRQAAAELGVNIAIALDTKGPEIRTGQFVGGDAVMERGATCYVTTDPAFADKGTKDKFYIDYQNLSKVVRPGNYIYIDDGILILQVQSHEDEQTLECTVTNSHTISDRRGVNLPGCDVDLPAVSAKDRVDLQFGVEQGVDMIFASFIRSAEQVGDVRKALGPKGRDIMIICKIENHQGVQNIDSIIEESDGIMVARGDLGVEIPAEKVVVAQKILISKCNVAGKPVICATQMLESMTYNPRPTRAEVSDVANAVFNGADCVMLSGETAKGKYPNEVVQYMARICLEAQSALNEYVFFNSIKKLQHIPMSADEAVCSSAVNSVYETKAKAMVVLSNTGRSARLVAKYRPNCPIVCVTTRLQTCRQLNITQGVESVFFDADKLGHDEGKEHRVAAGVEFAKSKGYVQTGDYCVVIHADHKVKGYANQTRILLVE
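Kinase-Glo luminescence read after 1 h RT reaction of 0.1 nM LmPK with 0.5 mM PEP and 0.1 mM ADP. Activity scaled between uninhibited and enzyme-free controls.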
SARS PLP yeast – SARS-CoV PLP inhibition in yeast; Potency, µM (series often up to 32.9 µM), usual class: activators; AID 485353; 0.19% of 330,000 active; S. cerevisiae expressing SARS-CoV PLpro, growth rescue; calls by dose curve; also: nearly all actives have a fitted effect of over 55% in size
Sm TGR block – S. mansoni TGR enzyme inhibition. purified TGR, DTNB reduction, TNB absorbance 405 nm. Potency, µM (highest dose often 114 µM), hits mostly inhibitors. 3% of 360,000 active. AID 485364; also: nearly all actives have a fitted effect of over 60% in size
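First, TGR (20 nM dispensed) and NADPH were mixed with compound. Second, a 15 min room-temperature incubation followed. Third, further NADPH and then DTNB were added to start the reaction. Finally, TNB absorbance was monitored kinetically.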
Tb PYK inh – inhibitors of Trypanosoma brucei pyruvate kinase | Q57TT1 | TbPYK enzyme, Kinase-Glo Plus ATP luminescence, 45 min | Potency, µM (series often up to 76.8 µM), most hits filed as inhibitors | 0.12% of 410,000 active | AID 624173; also: nearly all actives have a fitted effect of over 50% in size
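In this concentration-response screen, enzyme-free wells defined baseline while DMSO plates tracked drift. Each reaction combined TbPYK, substrate, compound and 130 uM ADP for 45 min at room temperature. Kinase-Glo Plus luminescence gave the signal.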
NS1 function inh – inhibitors of influenza NS1 protein function. Potency, µM (series often up to 46.1 µM). 0.4% of 270,000 active. AID 2326; calls by dose curve; also: actives are rising curves; nearly all actives have a fitted effect of over 50% in size
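In this qHTS, NS1 from influenza A is expressed in budding yeast, where it slows growth. Cells are switched from glucose to 2% galactose medium (pH 6.0, -URA), treated with compound, and growth recovery is read at OD600.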
RE007 growth inh – less growth of the S. pombe RE007 Vpr strain; Potency, µM (top dose mostly 92.2 µM), usual class: inhibitors; 0.21% of 360,000 active; S. pombe RE007 Vpr strain, BacTiter-Glo ATP luminescence, 24 h; AID 651644; active = well fitted falling curve with a large enough effect; inconclusive = small, poorly fitted or top-dose-only effect; inactive = no such curve, though single readings can be large or run the other way; also: nearly all actives have a fitted effect of over 50% in size
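Fission yeast RE007 carrying one integrated HIV-1 vpr copy, seeded at OD 0.01 in PMG+AL medium with 23 nL pinned compound. Grown 24 h at 30 degrees; viability read by BacTiter-Glo luminescence after 5 min.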
Numbers stand for hits; i = inactive; ? = inconclusive; nt = no result given; [ ] = another dose, or the depositor's remark. Unless noted, calls follow the shape of the dose curve; as a rule, active = well fitted curve in the direction sought with a large enough effect; inconclusive = small, poorly fitted or top-dose-only effect, or another doubt; inactive = no such curve, though single readings can be large; an effect the other way counts as inactive or inconclusive.

SMILES	LmPK inh	SARS PLP yeast	Sm TGR block	Tb PYK inh	NS1 function inh	RE007 growth inh
C=CCc1cccc(/C=N/c2ncccc2O)c1O	i	i	28µM	i	i	i
O=C1CC(N(O)c2ccccc2)C(=O)N1c1cc(Cl)cc(Cl)c1 (stereo not drawn)	i	i	?	i	i	i
Cc1ccc2nc(-c3ccc(N4C(=O)CC(N5CCN(CCO)CC5)C4=O)cc3)sc2c1 (stereo not drawn)	i	i	i	i	i	31.6µM
COc1cc(OC)c(-c2c3cc(O)c(=O)cc-3oc3cc(O)c(O)cc23)cc1OC	i	3.2µM	i	i	i	?
COc1ccc(OC)c(C2C(C#N)=C(N)N(N(C)C)C3=C2C(=O)CCC3)c1 (stereo not drawn)	i	i	i	i	i	i
COc1ccc(Cn2c(-c3ccco3)nc3oc4cc(OC)ccc4c(=O)c3c2=O)cc1	i	i	?	i	i	i
O=C(NC(=S)Nc1cccnc1)c1cccc(Cl)c1	nt	nt	nt	i	nt	i
COc1ccc(N2CCN(CC(O)COc3ccc(C(C)C)c(C)c3)CC2)cc1 (stereo not drawn)	nt	nt	i	i	nt	nt
CCc1ccccc1NC(=O)Nc1cc(C(=O)NCc2ccc(OC)cc2)ccc1N1CCCC1	nt	nt	i	i	nt	nt
CC(/C=C/c1ccco1)=N\NC(=O)c1cc(C)[nH]n1	i	i	28µM	i	i	i
CC(=O)C1=NOC2C(=O)N(c3ccccc3)C(=O)C12 (stereo not drawn)	i	i	11.2µM	i	i	nt
CN(C)c1ccc(/C=N\NC(=O)c2cnc3ccccc3c2)cc1	nt	nt	nt	nt	i	nt
Cc1ccc(S(=O)(=O)/N=C(\Sc2ccccc2)c2ccccc2)cc1	i	i	7.94µM	i	i	i
Cc1ccc(N2C(=O)[C@@H]3C(C(=O)CCN4C(=O)c5ccccc5C4=O)=NN[C@@H]3C2=O)cc1	i	i	i	i	i	i
O=C(O)/C=C\C(=O)Nc1cccc2c1-c1ccccc1C2=O	nt	nt	nt	nt	i	nt
COc1ccc(CN2CC(=O)N(c3ccccc3C)C2=S)cc1OC	i	i	i	i	nt	i
CCc1nn2c(=O)cc(COC(=O)c3cccs3)nc2s1	nt	nt	i	i	nt	nt
Cc1ccc2[nH]cc(C(=O)CN3CCN(c4ccccn4)CC3)c2c1	i	i	i	i	i	i
CC1(C)CC(=O)C(CS(=O)(=O)c2ccccc2)=C(O)C1	i	i	1µM	i	i	i
O=C(O)c1cccc(NC(=S)NC(=O)c2ccc(-c3ccccc3)cc2)c1	i	i	nt	i	i	i
COc1ccc(C2Nc3ccccc3C(=O)N2Cc2ccco2)cc1CN1C(=O)c2ccccc2C1=O (stereo not drawn)	i	i	?	i	i	i
CC1=C(CC/C(C)=N/NC(N)=S)C(C)(C)CCC1	i	14µM	i	i	i	i
COc1ccc(S(=O)(=O)N2CCN(Cc3cc(OC)c(OC)c(OC)c3)CC2)cc1	i	nt	i	i	i	i
CCOC(=O)c1cnc2cc(C(F)(F)F)ccc2c1Nc1ccc(F)cc1F	nt	nt	i	i	nt	nt
NC(=O)C1CCCNC1 (stereo not drawn)	i	i	28µM	i	i	i
SMILES	LmPK inh	SARS PLP yeast	Sm TGR block	Tb PYK inh	NS1 function inh	RE007 growth inh
Cc1ccc2sc(C)[n+](CCO)c2c1	i[11.5 µM]	i	25.1µM	i	nt	i
COc1ccc(S(=O)(=O)N2CCN(Cc3cc(OC)c(O)c(OC)c3)CC2)cc1	i	i	3.5µM	i	i	i
CCCN1CCC(=O)N([C@H](CSc2ccccc2)c2ccccc2)CC1	i	i	39.8µM	i	i	i
Cc1nc2nc(-c3ccco3)nn2c(C)c1Cl	i	i	22µM	i	i	i
O=C(CSc1nnc(SCc2ccccc2)s1)N/N=C/C=C\c1ccco1	i	i	32µM	i	i	i
Cc1ccc(N2C(=O)[C@@H]3C(c4ccc(F)cc4)=NO[C@@H]3C2=O)cc1	i	i	i	i	i	i
O=C(CSc1nnc(SCC(=O)c2ccco2)s1)c1ccco1	i	i	40µM	i	i	i
CCn1c(SCC(=O)Nc2ccc3c(c2)OCO3)nc2c1c(=O)n(C)c(=O)n2C	i	i	i	i	i	i
CN1C(=O)C(Cc2ccsc2)C(=O)N(C)C1=O	i	i	5µM	?	i	i
O=c1[nH]c2ccc(NC(=S)NCc3ccccc3)cc2[nH]1	i	i	8.9µM	i	i	i
COc1ccccc1-c1cc(C(F)(F)F)nc(S(C)(=O)=O)n1	i	i	28µM	i	i	i
O=c1[nH]c2ccccc2c2oc(CCl)nc12	i	i	6.3µM	i	i	i
Fc1ccccc1SCc1nnc(-c2ccccc2Br)o1	i	i	i	32µM	i	i
O=C(O)CC/C(=N\Nc1ccc([N+](=O)[O-])cc1S(=O)(=O)N1CCOCC1)c1cccs1	i	i	40µM	i	i	i
Cn1c2c(c(=O)n(C)c1=O)C(c1ccccc1F)C(C#N)=C(N)O2 (stereo not drawn)	i	i	i	i	nt	i
Cc1nc(NC(=O)COC(=O)C(NC(=O)c2ccco2)C(C)C)c(Cl)cc1Cl (stereo not drawn)	i	i	32µM	i	i	i
CC(C)=CC(=O)OCC(=O)Nc1nc(C)c(Cl)cc1Cl	i	i	i	i	i	i
CSc1ncc(C(=O)Nc2cc(Cl)ccc2C)c(-c2ccccc2)n1	nt	nt	i	i	nt	nt
Cc1csc(SCc2nnc(-c3ccccc3Br)o2)n1	i	i	i	i	i	i
Cc1nc(NC(=O)COC(=O)/C=C/c2ccco2)c(Cl)cc1Cl	nt	i	8.9µM	i	nt	i
COC(=O)C(CC(=O)c1ccc(Br)cc1)n1nc(C)cc1C (stereo not drawn)	i	i	3.5µM	?	i	28µM
Cc1ccc(NC(=O)Cn2c(C)cc(C)c(C#N)c2=O)cc1	nt	nt	i	i	nt	nt
Cc1cc(C)cc(NC(=O)N2CCC(CN3CCc4ccccc4C3)CC2)c1	nt	nt	i	i	nt	nt
O=C(CSc1ccccc1)NC1CC1	nt	nt	nt	i	nt	i
N#CC1=C2SCN(Cc3ccccc3)CN2C(=O)CC1c1ccc2c(c1)OCO2 (stereo not drawn)	i	i	3.55µM	?	i	i
O=C(Nc1cccc(Cl)c1)c1ccc2nc(CCc3ccccc3)oc2c1	nt	nt	i	i	nt	nt
O=C(NCC(c1cccs1)S(=O)(=O)c1cccs1)c1ccc(Cl)cc1 (stereo not drawn)	nt	nt	25µM	i	nt	nt
COc1ccccc1NC1=C(Cl)C(=O)OC1OC(=O)c1ccco1 (stereo not drawn)	i	i	?	i	nt	i
CN1C(=O)C(Cc2ccccc2)C(=O)N(C)C1=O	nt	nt	nt	i	nt	i
COc1ccccc1N1CCN(C(=O)c2ccoc2C)CC1	i	i	45µM	i	i	i
